High-throughput results deposited in PubChem by several laboratories.
Only a sample is shown.
CYP2C19 act – activators of human cytochrome P450 2C19; activation factor at 5 µM; AID 1025; 96,000 tested, under 10 active; P33261; recombinant CYP2C19, luciferin-H EGE luminescence; stronger effect = higher value; 0 = fully inhibited enzyme, 1 = untreated enzyme;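 active means activation factor of at least 2 at 5 µM in the primary screen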;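 further: 0 = wells with 2.5 mM tranylcypromine and 1 = vehicle-only wells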
Target sequence (P33261 whole entry, looked up): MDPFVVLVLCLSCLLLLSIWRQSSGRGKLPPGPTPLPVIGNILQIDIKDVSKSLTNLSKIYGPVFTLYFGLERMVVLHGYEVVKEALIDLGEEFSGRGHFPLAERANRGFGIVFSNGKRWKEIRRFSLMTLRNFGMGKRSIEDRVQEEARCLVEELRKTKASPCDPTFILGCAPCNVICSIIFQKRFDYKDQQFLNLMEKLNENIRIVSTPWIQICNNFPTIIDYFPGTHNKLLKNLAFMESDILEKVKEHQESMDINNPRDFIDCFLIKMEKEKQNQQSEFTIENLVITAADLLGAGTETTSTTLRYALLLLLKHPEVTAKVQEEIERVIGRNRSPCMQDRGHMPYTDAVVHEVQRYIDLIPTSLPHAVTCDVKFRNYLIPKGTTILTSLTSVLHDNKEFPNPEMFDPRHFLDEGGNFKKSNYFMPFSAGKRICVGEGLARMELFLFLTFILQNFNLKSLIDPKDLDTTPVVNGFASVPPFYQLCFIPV
CYP2C19 inh – blocks human cytochrome P450 2C19 | 21% of 96,000 active | inhibition, % at 5 µM | CYP2C19 Supersomes, luciferin-H EGE luminescence, 30 min | P33261;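 active means CYP2C19 inhibition above a set limit at 5 µM in the primary screen, cut at about 50% in these data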;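 further: plate controls were negative control wells for no effect and 2.5 mM tranylcypromine positive control for full effect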
CYP2C9 inh – human CYP2C9 inhibition; P11712; CYP2C9 Supersomes, luciferin-H conversion, luminescence; inhibition, % at 5 µM; 20% of 96,000 active; AID 777;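 active means blocking of liver enzyme CYP2C9 beyond about 50% at 5 µM, limit read from the data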
sEH act – soluble epoxide hydrolase (human) activation | purified human sEH enzymatic activity, activator screen | activation, % at 2 µM | 0.04% of 91,000 active; in the data active means activation above about 37%
CYP2C9 activ – activators of human CYP2C9; activation factor at 5 µM; 1.4% of 96,000 active; AID 1024; recombinant CYP2C9, luciferin-H conversion, luminescence; stronger effect = higher value; factor 1 = untreated enzyme, 0 = blocked;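 active means activation factor of 2 or more for CYP2C9 at a 5 µM dose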;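 further: 0 = sulfaphenazole-blocked wells and 1 = vehicle-only wells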
sEH inhibitor – inhibitors of human soluble epoxide hydrolase; inhibition, % at 2 µM; recombinant human sEH enzymatic activity assay; AID 707; P34913; 0.34% of 91,000 active; in the data active means inhibition above about 80%
An asterisk follows results filed as active.

O=C(CSc1nnc(-c2cccnc2)n1-c1ccccc1)Nc1ccc2c(c1)OCO2 was read as CYP2C19 act 1.1, CYP2C19 inh -6, CYP2C9 inh 11, sEH act 2, CYP2C9 activ 0.9 and sEH inhibitor -2.
For O=C1CC(SCc2nc3ccccc3[nH]2)C(=O)N1c1cccc(F)c1 (stereo not given) the results were CYP2C19 act 0.2, CYP2C19 inh 81*, CYP2C9 inh 71*, sEH act 11, CYP2C9 activ 0.3 and sEH inhibitor -6.
For Cc1ccc(C2(C(F)(F)F)N=C3Sc4cc(C)ccc4N3C(=O)N2)cc1 (stereo not given) the results were CYP2C19 act 0.9, CYP2C19 inh 15, CYP2C9 inh 21, sEH act 13, CYP2C9 activ 0.8 and sEH inhibitor -14.
Screening CCCCCCNC(=O)C(C(=O)OCC)C1CCCCC1 (stereo not given) returned CYP2C19 act 0.5, CYP2C19 inh 48, CYP2C9 inh 44, sEH act 12, CYP2C9 activ 0.6 and sEH inhibitor -11.
Cc1cccc(NC(=O)C2CC(=O)N(c3ccccc3)C2)c1C (stereo not given) was read as CYP2C19 act 1, CYP2C19 inh 3, CYP2C9 inh 14, sEH act -3, CYP2C9 activ 0.9 and sEH inhibitor 2.
For CCOCCCNC(=O)C(c1ccc(Cl)cc1)N1CCN(C(=O)c2ccco2)CC1 (stereo not given) the results were CYP2C19 act 0.9, CYP2C19 inh 7, CYP2C9 inh -10, sEH act -4, CYP2C9 activ 1.1 and sEH inhibitor 4.
Screening CC(C)CNC(=O)CSc1nnc(-c2cccc(S(=O)(=O)N3CCCCC3)c2)o1 returned CYP2C19 act 0.7, CYP2C19 inh 26, CYP2C9 inh 45, sEH act -62, CYP2C9 activ 0.5 and sEH inhibitor 62.
`Cc1ccc(N(CC(O)CN(C)C)S(=O)(=O)c2ccccc2)cc1` (stereo not given) gave CYP2C19 act 1, CYP2C19 inh 3, CYP2C9 inh 3, sEH act 2, CYP2C9 activ 1 and sEH inhibitor -1.
Screening CCOC(=O)C1CCCN(C(=O)CC(C)c2ccccc2)C1 (stereo not given) returned CYP2C19 act 0.2, CYP2C19 inh 79*, CYP2C9 inh 84*, sEH act -6, CYP2C9 activ 0.2 and sEH inhibitor 8.
O=C(c1ccc(Cl)cc1)c1cn[nH]c1-c1ccccc1O was read as CYP2C19 act 0, CYP2C19 inh 95*, CYP2C9 inh 86*, sEH act -3, CYP2C9 activ 0.1 and sEH inhibitor 2.
`CCC(=O)NC1(C(F)(F)F)C(=O)Nc2c1c(=O)n(C)c(=O)n2C` (stereo not given) gave CYP2C19 act 0.3, CYP2C19 inh 72*, CYP2C9 inh 58* and CYP2C9 activ 0.4.
CCn1c2ccccc2c2cc(/C=N/n3c(C)nnc3C)ccc21 was read as CYP2C19 act 0.9, CYP2C19 inh 7, CYP2C9 inh -21, sEH act -5, CYP2C9 activ 1.2 and sEH inhibitor 5.
`Cn1c(NC(=O)C2c3ccccc3Oc3ccccc32)cc(=O)n(C)c1=O` gave CYP2C19 act 0.8, CYP2C19 inh 23, CYP2C9 inh 15, sEH act 5, CYP2C9 activ 0.9 and sEH inhibitor -7.
`COc1cc(S(=O)(=O)N(Cc2ccc(C)cc2)Cc2ccco2)ccc1-n1cnnn1` gave CYP2C19 act 0.4, CYP2C19 inh 64*, CYP2C9 inh 53*, sEH act 1, CYP2C9 activ 0.5 and sEH inhibitor -7.
CCn1c(SCC(=O)Nc2ccc3c(c2)OCCO3)nnc1-c1ccccn1 was read as CYP2C19 act 0.6, CYP2C19 inh 36, CYP2C9 inh 48, sEH act -2, CYP2C9 activ 0.5 and sEH inhibitor 3.
CCCc1nnc(SCC(=O)N2CCCC(C)C2)n1CCCOC (stereo not given) was read as CYP2C19 act 1, CYP2C19 inh 4, CYP2C9 inh -5, sEH act 7, CYP2C9 activ 1.1 and sEH inhibitor -7.
O=S(=O)(Cc1ccccc1)N1CCc2ccccc2C1 was read as CYP2C19 act 0, CYP2C19 inh 97*, CYP2C9 inh -270, sEH act 0, CYP2C9 activ 3.7* and sEH inhibitor 2.
CS/C(=N\S(=O)(=O)c1ccc(N)cc1)NS(=O)(=O)c1cccs1 was read as CYP2C19 act 0.9, CYP2C19 inh 9, CYP2C9 inh 42, sEH act -2, CYP2C9 activ 0.6 and sEH inhibitor 2.
For Cn1c(=O)oc2cc(S(=O)(=O)Nc3cccc4c3CCCC4)ccc21 the results were CYP2C19 act 0.3, CYP2C19 inh 66*, CYP2C9 inh -142 and CYP2C9 activ 2.4*.
For CCC1(C)Cc2c(sc3nnn(CC(=O)Nc4cccc5ccccc45)c(=O)c23)CO1 (stereo not given) the results were CYP2C19 act 0.9, CYP2C19 inh 12, CYP2C9 inh 60*, sEH act -12, CYP2C9 activ 0.4 and sEH inhibitor 14.
Screening CC(=O)Nc1cccc(NC(=O)CSc2nnc(Cc3cccn3C)n2-c2ccc(C)cc2)c1 returned CYP2C19 act 1, CYP2C19 inh 3, CYP2C9 inh 38 and CYP2C9 activ 0.6.
For Cc1c(C#N)c2ncnc(-c3ccccc3)c2n1-c1ccccc1 the results were CYP2C19 act 0.8, CYP2C19 inh 16, CYP2C9 inh -10, sEH act 5, CYP2C9 activ 1.1 and sEH inhibitor -4.
CN=Cc1cc(-c2ccccc2)sc1O was read as CYP2C19 act 0.8, CYP2C19 inh 24, CYP2C9 inh -28, sEH act -3, CYP2C9 activ 1.3 and sEH inhibitor 4.
For Cn1c(SCC(=O)OCC(=O)c2ccccc2)nnc1-c1cccs1 the results were CYP2C19 act 0.7, CYP2C19 inh 27, CYP2C9 inh 21, sEH act 10, CYP2C9 activ 0.8 and sEH inhibitor -11.
`CCc1nnc(NC(=O)C(C)N2C(=O)C3C4C=CC(C4)C3C2=O)s1` (stereo not given) gave CYP2C19 act 1.2, CYP2C19 inh -16, CYP2C9 inh 3, sEH act 12, CYP2C9 activ 1 and sEH inhibitor -11.
For COc1ccc(S(=O)(=O)Cc2ccc(C(=O)N3CCCC3)o2)cc1 the results were CYP2C19 act 0.9, CYP2C19 inh 7, CYP2C9 inh 5, sEH act 2, CYP2C9 activ 0.9 and sEH inhibitor 1.
`Cc1ccc(C)c(Cn2c(C(=O)OC(C)C)cc3c2ccn3C)c1` gave CYP2C19 act 0.4, CYP2C19 inh 55*, CYP2C9 inh 35, sEH act 12, CYP2C9 activ 0.7 and sEH inhibitor -10.
For O=C(CN1C(=O)NC2(CCCCCCC2)C1=O)NC(=O)NCc1ccco1 the results were CYP2C19 act 0.9, CYP2C19 inh 9, CYP2C9 inh 9, sEH act 13, CYP2C9 activ 0.9 and sEH inhibitor -14.
For O=C(Nc1nn(Cc2ccc(Cl)cc2)cc1Br)c1ccc(COc2ccccc2Cl)o1 the results were CYP2C19 act 0.2, CYP2C19 inh 81*, CYP2C9 inh 86*, sEH act -6, CYP2C9 activ 0.1 and sEH inhibitor 4.
Screening Oc1ccc(N2CCN(c3ncnc4sc5c(c34)CCC5)CC2)cc1 returned CYP2C19 act 0.9, CYP2C19 inh 12, CYP2C9 inh -4 and CYP2C9 activ 1.
Screening O=S(=O)(c1ccc(Br)s1)N1CCN(Cc2ccc3c(c2)OCO3)CC1 returned CYP2C19 act 0.1, CYP2C19 inh 89*, CYP2C9 inh 97*, sEH act 23, CYP2C9 activ 0 and sEH inhibitor -23.
